# Sampled rows, rich in hits. Any-hit rate of the full collection: about 0.5%.
# phage Ecoli inh = E. coli growth loss with phage present; growth absorbance; inhibition, % at 11.9 µM; actives 0.26% (n = 360,000); in the data active means inhibition above about 11%
# E coli growth-1 = counter-screen for AddAB inhibitors: E. coli growth inhibition | E. coli V3065 growth, OD600 absorbance, 18 h | inhibition, % at 11.9 µM | actives 0.27% (n = 330,000) | AID 449728;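 active means inhibition above the campaign's mean inhibition across all tested compounds plus 3 SD, cut at about 9.9% in these data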;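 further: uninfected addAB+ strain grown without phage in ampicillin broth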
# E coli growth-2 = E. coli growth inhibition | Escherichia coli growth, OD600, 23 h; active compounds read low | OD600 absorbance (test concentration not listed) | actives 0.21% (n = 330,000) | AID 1053175;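 active means OD600 absorbance below the run mean of sample wells minus 3.6 SD, in any replicate, cut at about 0.56 in these data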
# AddAB inh = less growth of phage-infected E. coli with AddAB. E. coli expressing H. pylori AddAB, absorbance growth. inhibition, % at 11.9 µM. actives 0.29% (n = 330,000); in the data active means inhibition above about 12%
# Tat transport = inhibitors of E. coli Tat protein transport | E. coli MC4100 TorA-mCherry Tat export, fluorescence | actives 0.036% (n = 340,000) | inhibition, % at 10 µM | AID 488895;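 active means mean replicate inhibition at least 50% and at least half of replicates individually reaching 50%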;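 further: exported cargo escapes ClpAP degradation while cytoplasmic cargo is degraded and loses fluorescence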
# AddAB conf = growth loss of T4-infected E. coli expressing H. pylori AddAB, confirmed | actives 64% (n = 880) | AID 488942 | E. coli V3065 expressing H. pylori AddAB, T4 phage, OD; T4 phage with gene 2 nonsense mutations | shares compounds with AddAB inh | inhibition, % at 11.9 µM;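 active means mean inhibition above a set limit taken from the earlier primary screen, cut at about 13% in these data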;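 further: higher means less bacterial growth since AddAB block lets phage replicate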
# RecBCD counter = reduces growth of phage-infected RecBCD+ E. coli, AddAB inhibitor counter-screen | actives 73% (n = 880) | AID 488955 | inhibition, % at 11.9 µM | shares compounds with AddAB inh | E. coli V66 + mutant T4 phage, OD growth;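 active means mean inhibition above the mean of solvent-only control wells plus 3 SD, cut at about 4% in these data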;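 further: optical density read after an 18 h incubation at 37 °C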
# bact viab count = reduces bacterial viability, AddAB inhibitor counter-screen. inhibition, % at 11.9 µM. shares compounds with AddAB inh. absorbance (AddAB counterscreen). actives 35% (n = 880); in the data active means inhibition above about 25%
# Hits are given with their value; - = inactive; . = no result shown.
SMILES,phage Ecoli inh,E coli growth-1,E coli growth-2,AddAB inh,Tat transport,AddAB conf,RecBCD counter,bact viab count
CC(=O)N1CCN(c2ccc(NC(=O)c3ccc([N+](=O)[O-])o3)cc2Cl)CC1,-,-,-,14.0,-,56.2,4.9,-
O=C(Nc1ccc(Cl)c(Cl)c1)Nc1nccs1,-,-,.,-,-,.,.,.
C/C(=N\OCc1nc2ccccc2c(=O)n1/N=C/c1cc([N+](=O)[O-])ccc1O)c1ccccc1,-,-,.,13,-,-,-,-
Cc1cccc(-n2ncc3c(N4CCC5(CC4)OCCO5)ncnc32)c1,-,-,-,31.6,-,-,-,-
COc1cccc(C=Nn2c(N)c(S(=O)(=O)c3cccs3)c3nc4ccccc4nc32)c1,.,.,-,.,.,.,.,.
Cc1ccc(C(=O)N/N=C\c2ccc(-c3ccc([N+](=O)[O-])cc3)o2)cn1,-,-,.,-,-,.,.,.
Cc1cc(C)c(S(=O)(=O)N=C2C=C(Sc3ncn[nH]3)C(=O)c3ccccc32)cc1C,.,.,-,.,.,.,.,.
S=C(NCc1ccccc1Cl)Nc1ccccc1Cl,-,-,-,-,-,.,.,.
CCc1nnc(NS(=O)(=O)c2ccc(N/C=C/C(=O)c3ccc(C)cc3)cc2)s1,-,11,.,17,-,-,-,-
CCOc1ccc(S(=O)(=O)n2cc(F)c(=O)[nH]c2=O)cc1[N+](=O)[O-],-,17.1,-,23.6,-,-,-,-
CCn1cc(C(=O)NCc2ccco2)c(=O)c2cc(F)c(N3CCN(C(=O)c4ccco4)CC3)cc21,-,50,0.45,49,-,102,4.0,76
N#Cc1ccc(C23CC4(C2)C(CN(Cc2cccnc2)C4c2ccccc2)C3c2ccccc2)cc1 (stereo unspecified),.,.,-,.,.,.,.,.
O=C(Nc1cccc([N+](=O)[O-])c1)c1ccncc1,-,-,-,-,-,.,.,.
CC(=O)Nc1ccc2nc(NC(=O)c3ccc([N+](=O)[O-])o3)sc2c1,-,-,-,15.0,-,40.8,5.7,-
O=C(Nc1ccc2oc(-c3ccccc3)nc2c1)c1cc(-n2cnnc2)ccc1Cl,-,65.1,-,95.0,-,-,-,-
C[C@H]1c2cccc(O)c2C(O)=C2C(=O)[C@]3(O)C(O)=C(C(N)=O)C(=O)[C@@H](N(C)C)[C@@H]3[C@@H](O)[C@@H]21,.,100,.,98,147,101,100,101
O=C(NN=Cc1ccc2c(c1)OCO2)c1ccc(Cn2cc([N+](=O)[O-])cn2)o1,.,.,-,.,.,.,.,.
Cc1[nH]n(-c2ccccc2)c(=O)c1C(=O)c1ccc(Cl)cc1,-,96.1,-,97.0,-,-,-,-
Oc1c(Cl)cc(Cl)cc1CNc1ccccn1,-,.,-,.,-,.,.,.
COc1ccccc1-c1cc(C(=O)NN=Cc2ccc(C)o2)c2ccccc2n1,.,.,-,.,.,.,.,.
Oc1ccc(CC2CNCCN2CCc2cc(C(F)(F)F)cc(C(F)(F)F)c2)cc1 (stereo unspecified),.,.,-,.,.,.,.,.
Cc1ccc(NC(=S)NC(CO)C(O)c2ccc([N+](=O)[O-])cc2)cc1 (stereo unspecified),-,-,-,-,-,.,.,.
COc1ccccc1Nc1nc(Cl)nc(NC(C)(C)C)n1,-,79,-,96,-,-,-,-
CC(C)C(=O)N1CCN(c2ccc(NC(=O)c3ccc([N+](=O)[O-])o3)cc2)CC1,-,-,-,13,-,29,-,-
CN(C)N=Nc1nc[nH]c1C(N)=O,-,12,-,18,-,74,4.0,40
SMILES,phage Ecoli inh,E coli growth-1,E coli growth-2,AddAB inh,Tat transport,AddAB conf,RecBCD counter,bact viab count
CC(=NNC(=O)Cc1ccc(Cl)cc1)c1ccccc1O,.,.,-,.,.,.,.,.
O=C1CC2c3c(cccc3CN1Cc1ccccc1F)CC(O)C2O (stereo unspecified),.,.,-,.,.,.,.,.
O=C1C2C(C(=O)N1/N=C/c1ccc([N+](=O)[O-])o1)C1C=CC2C12CC2 (stereo unspecified),-,-,.,-,-,.,.,.
Cc1ccc(Cn2c(C)c3cnn(CC(=O)NC4CCCC4)c(=O)c3c2C)cc1,-,86,-,99,-,-,-,-
CCOc1ccc2[nH]c3c(NCCN(C)C)ncnc3c2c1,-,-,-,-,-,.,.,.
COc1c(N2CCN[C@H](C)C2)c(F)cc2c(=O)c(C(=O)O)cn(C3CC3)c12,.,102.8,.,101.8,.,100.2,99.7,100.8

# High-throughput results as filed in PubChem.
